Here are results for 15 sequences from paper PMC3218832.

Among the targets are RELARELA (p65 homodimer) (Homo sapiens, UniProt Q04206 1-307); p50p50 homodimer (Homo sapiens, UniProt P19838 7-356); RELB subunit;p50 subunit (Homo sapiens;Homo sapiens, UniProt Q01201;P19838 120-401;7-356).
What all share (test): protein binding microarray; high values mean tight binding
Details in all cases: dsDNA, one strand shown

For a further assay, the target named is T1, p52p52 homodimer (Homo sapiens, UniProt Q00653 4-332).
T1 sequence: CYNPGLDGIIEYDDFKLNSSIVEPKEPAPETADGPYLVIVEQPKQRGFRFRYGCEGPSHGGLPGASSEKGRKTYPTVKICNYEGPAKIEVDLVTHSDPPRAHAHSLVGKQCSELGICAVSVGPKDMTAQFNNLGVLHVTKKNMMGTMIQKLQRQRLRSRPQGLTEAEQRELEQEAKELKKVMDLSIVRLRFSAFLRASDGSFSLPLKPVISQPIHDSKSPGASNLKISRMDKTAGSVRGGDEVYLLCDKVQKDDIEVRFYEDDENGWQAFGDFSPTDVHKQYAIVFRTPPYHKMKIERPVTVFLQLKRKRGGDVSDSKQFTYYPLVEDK

Assay [1] addresses RELA (p65) subunit of heterodimer;p50 subunit (Homo sapiens;Homo sapiens, UniProt Q04206;P19838 1-307;7-356).
The target in assay [2] is RELA (p65) subunit of heterodimer;p52 subunit (Homo sapiens;Homo sapiens, UniProt Q04206;Q00653 1-307;4-332).
A further assay concerns the target T2, RELB subunit;p52 subunit (Homo sapiens;Homo sapiens, UniProt Q01201;Q00653 120-401;4-332).
T2 sequence 1: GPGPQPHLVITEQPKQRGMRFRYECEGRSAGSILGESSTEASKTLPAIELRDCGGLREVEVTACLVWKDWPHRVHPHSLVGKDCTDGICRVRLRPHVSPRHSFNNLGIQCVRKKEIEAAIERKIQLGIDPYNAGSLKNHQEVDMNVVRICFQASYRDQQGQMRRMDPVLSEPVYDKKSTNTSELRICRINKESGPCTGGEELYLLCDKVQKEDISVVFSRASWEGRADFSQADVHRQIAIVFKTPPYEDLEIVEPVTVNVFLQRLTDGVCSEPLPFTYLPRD
T2 sequence 2: T1 sequence

The target in assay [3] is C-Rel subunit;p50 subunit (Homo sapiens;Homo sapiens, UniProt Q04864;P19838 1-285;7-356).
The target of assay [4] is T3, C-Rel subunit;p52 subunit (Homo sapiens;Homo sapiens, UniProt Q04864;Q00653 1-285;4-332).
T3 sequence 1: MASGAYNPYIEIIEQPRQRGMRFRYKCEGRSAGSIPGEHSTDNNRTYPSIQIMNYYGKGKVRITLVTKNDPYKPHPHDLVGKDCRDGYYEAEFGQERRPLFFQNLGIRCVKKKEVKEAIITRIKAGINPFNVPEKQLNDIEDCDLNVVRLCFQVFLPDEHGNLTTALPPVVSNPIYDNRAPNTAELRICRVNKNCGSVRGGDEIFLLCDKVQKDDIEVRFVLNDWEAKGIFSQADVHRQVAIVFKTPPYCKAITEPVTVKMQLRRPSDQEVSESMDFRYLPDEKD
T3 sequence 2: T1 sequence

Sequence of p50p50 homodimer (P19838 7-356): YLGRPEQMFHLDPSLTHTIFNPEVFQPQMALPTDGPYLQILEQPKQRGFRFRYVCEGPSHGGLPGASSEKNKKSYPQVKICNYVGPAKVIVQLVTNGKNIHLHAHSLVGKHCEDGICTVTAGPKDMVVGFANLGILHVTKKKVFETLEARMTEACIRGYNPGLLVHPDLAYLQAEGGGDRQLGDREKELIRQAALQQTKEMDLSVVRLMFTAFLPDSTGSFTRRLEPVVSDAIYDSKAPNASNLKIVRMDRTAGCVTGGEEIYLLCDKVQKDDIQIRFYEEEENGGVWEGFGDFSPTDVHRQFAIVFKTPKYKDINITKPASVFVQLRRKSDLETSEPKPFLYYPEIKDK
Sequence of RELARELA (p65 homodimer) (Q04206 1-307): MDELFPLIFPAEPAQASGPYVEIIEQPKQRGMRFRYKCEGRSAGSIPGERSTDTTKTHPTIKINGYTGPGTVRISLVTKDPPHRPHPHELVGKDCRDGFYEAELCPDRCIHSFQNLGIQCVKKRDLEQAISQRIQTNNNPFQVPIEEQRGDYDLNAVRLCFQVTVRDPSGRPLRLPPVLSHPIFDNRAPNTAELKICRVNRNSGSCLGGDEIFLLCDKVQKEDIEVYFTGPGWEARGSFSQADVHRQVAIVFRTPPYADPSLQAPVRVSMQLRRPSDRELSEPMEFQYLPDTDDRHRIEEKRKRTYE
Sequence of RELA (p65) subunit of heterodimer;p50 subunit (Q04206 1-307, chain 1 of 2): as the sequence (Q04206 1-307) above
Sequence of RELA (p65) subunit of heterodimer;p50 subunit (P19838 7-356, chain 2 of 2): as the sequence (P19838 7-356) above

Take GAAGTAATCCT: the binding signal is -0.663 z-score with RELARELA (p65 homodimer); -1.65 z-score in the assay with p50p50 homodimer; -0.468 z-score in the assay with p52p52 homodimer; -1 z-score in [1]; -0.977 z-score in assay [2]; -1.16 z-score with RELB subunit;p50 subunit. Besides, the figures for the binding signal (in the assay with RELB subunit;p52 subunit; in assay [3]; in [4]) were -0.928 z-score, -1.23 z-score and -0.892 z-score, respectively.

For the sequence CGAGACGTCCT, the binding signal in the assay with RELARELA (p65 homodimer) is -0.768 z-score; with p50p50 homodimer it was -1.33 z-score; in the assay with p52p52 homodimer, -0.73 z-score; in assay [1], -1.16 z-score; in [2], -0.933 z-score; in the assay with RELB subunit;p50 subunit, -1.07 z-score. For the same sequence, the binding signal was -0.949 z-score with RELB subunit;p52 subunit, -1.55 z-score in assay [3] and -0.864 z-score in assay [4].

Consider CAGTGGGTCCT, for which the binding signal was -0.388 z-score with RELARELA (p65 homodimer); -1.79 z-score with p50p50 homodimer; -0.509 z-score with p52p52 homodimer; -1.1 z-score in assay [1]; -0.79 z-score in assay [2]; -0.698 z-score in the assay with RELB subunit;p50 subunit. The binding signal with RELB subunit;p52 subunit is -0.708 z-score; in assay [3] it was -1.36 z-score; in assay [4], -1.08 z-score.

As to AGGTAGGTCCC, the binding signal with RELARELA (p65 homodimer) was -0.0694 z-score; with p50p50 homodimer, -0.0842 z-score; with p52p52 homodimer, 0.305 z-score; in assay [1], -0.0951 z-score; in assay [2] it was 0.0859 z-score; in the assay with RELB subunit;p50 subunit, 0.0975 z-score. Also, the binding signal with RELB subunit;p52 subunit is 0.178 z-score; in assay [3] it was 0.0304 z-score; in assay [4] it was 0.122 z-score.

Take AAAGACTCCCT: the binding signal is -0.338 z-score with RELARELA (p65 homodimer); 0.719 z-score in the assay with p50p50 homodimer; 0.0106 z-score with p52p52 homodimer; 0.327 z-score in assay [1]; 0.161 z-score in assay [2]; 0.395 z-score with RELB subunit;p50 subunit. Moreover, the binding signal with RELB subunit;p52 subunit is 0.156 z-score; in assay [3], -0.0953 z-score; in assay [4], 0.0126 z-score.

Consider GGGAGTGTCCT, for which the binding signal is 0.931 z-score with RELARELA (p65 homodimer); -0.152 z-score in the assay with p50p50 homodimer; 0.385 z-score with p52p52 homodimer; 0.0362 z-score in assay [1]; 0.309 z-score in [2]; -0.212 z-score in the assay with RELB subunit;p50 subunit. Further, the binding signal in the assay with RELB subunit;p52 subunit was 0.00999 z-score; in assay [3], -0.0276 z-score; in assay [4] it was 0.382 z-score.

Turning to AGGTAATTCCT, the binding signal amounted to 1.47 z-score with RELARELA (p65 homodimer); 0.62 z-score in the assay with p50p50 homodimer; 1.15 z-score with p52p52 homodimer; 0.471 z-score in [1]; 0.62 z-score in [2]; 0.351 z-score with RELB subunit;p50 subunit. The binding signal is 0.553 z-score with RELB subunit;p52 subunit, 0.224 z-score in assay [3] and 0.709 z-score in assay [4].

Regarding CGGGAGCTCCC, the binding signal with RELARELA (p65 homodimer) was 0.73 z-score; in the assay with p50p50 homodimer, 0.136 z-score; with p52p52 homodimer, 0.135 z-score; in [1] it was 0.408 z-score; in [2], 0.0305 z-score; with RELB subunit;p50 subunit it was 0.0766 z-score. Moreover, the binding signal was -0.106 z-score in the assay with RELB subunit;p52 subunit, -0.102 z-score in assay [3] and 0.192 z-score in assay [4].

For the sequence CAGAACTTCCC, the binding signal came to 1.94 z-score in the assay with RELARELA (p65 homodimer); 0.457 z-score with p50p50 homodimer; 0.196 z-score in the assay with p52p52 homodimer; 0.921 z-score in [1]; 0.329 z-score in [2]; 0.182 z-score with RELB subunit;p50 subunit. In addition, the binding signal with RELB subunit;p52 subunit amounted to 0.0935 z-score; in [3] it was 0.664 z-score; in assay [4], 0.413 z-score.

As to GAAGGCCCCCC, the binding signal with RELARELA (p65 homodimer) was -1.44 z-score; in the assay with p50p50 homodimer it was 0.635 z-score; in the assay with p52p52 homodimer it was 0.244 z-score; in [1], 0.456 z-score; in assay [2], 0.62 z-score; with RELB subunit;p50 subunit, 0.366 z-score. The binding signal was 0.671 z-score in the assay with RELB subunit;p52 subunit, 0.408 z-score in assay [3] and 0.0615 z-score in assay [4].

With AAAGTCTCCCC, the binding signal with RELARELA (p65 homodimer) was determined as 0.367 z-score; with p50p50 homodimer, 0.818 z-score; with p52p52 homodimer, 0.559 z-score; in [1] it was 0.733 z-score; in assay [2], 0.654 z-score; with RELB subunit;p50 subunit, 0.78 z-score. In addition, the binding signal with RELB subunit;p52 subunit was determined as 0.879 z-score; in assay [3], 0.882 z-score; in assay [4] it was 0.388 z-score.

GGGATGCCCCT: the binding signal with RELARELA (p65 homodimer) worked out at 1.02 z-score; with p50p50 homodimer, 0.778 z-score; with p52p52 homodimer it was 2.65 z-score; in assay [1], 1.78 z-score; in assay [2], 2.07 z-score; with RELB subunit;p50 subunit it was 1.74 z-score. Also, the figures for the binding signal (with RELB subunit;p52 subunit; in [3]; in assay [4]) were 1.82 z-score, 1.22 z-score and 2.2 z-score, respectively.

For AGGTAGCTCCT, the binding signal with RELARELA (p65 homodimer) was -0.716 z-score; in the assay with p50p50 homodimer, -0.916 z-score; in the assay with p52p52 homodimer, -0.638 z-score; in assay [1] it was -0.909 z-score; in [2], -0.901 z-score; with RELB subunit;p50 subunit, -0.802 z-score. The binding signal in the assay with RELB subunit;p52 subunit is -0.975 z-score; in assay [3], -1.36 z-score; in assay [4], -0.889 z-score.

In the case of GAAGTGGCCCC, the binding signal in the assay with RELARELA (p65 homodimer) was -1.02 z-score; in the assay with p50p50 homodimer it was -0.225 z-score; with p52p52 homodimer it was -0.401 z-score; in assay [1], -0.503 z-score; in assay [2], -0.265 z-score; with RELB subunit;p50 subunit, -0.183 z-score. Moreover, the binding signal with RELB subunit;p52 subunit was -0.112 z-score; in assay [3], -0.347 z-score; in [4], -0.316 z-score.

AAAAGGGCCCT: the binding signal with RELARELA (p65 homodimer) is -0.729 z-score; with p50p50 homodimer, -0.423 z-score; in the assay with p52p52 homodimer it was -0.373 z-score; in [1], -0.762 z-score; in [2], -0.52 z-score; with RELB subunit;p50 subunit it was -0.464 z-score. The binding signal is -0.386 z-score with RELB subunit;p52 subunit, -1.07 z-score in [3] and -0.406 z-score in assay [4].
